Molecules are shown by their SMILES. Among all 48,000 compounds or so, about 13,000 (27%) showed an effect of 50% or more. The list shows a part of the results.

The values below come from ChEMBL document CHEMBL3988442, “University of Dundee, Small-Polar-MMV Screening Library” (2021).

The subject of the experiment is Wolbachia pipientis. Briefly: Anti-Wolbachia Cell-Based Screen. The experiment is classed as functional. Further details: scale not given: in the data most compounds retested in dose-response had high values. The settings on record: 5 µM.
`CC(C)Oc1cccc(CC(=O)NC2CCN(CC(N)=O)CC2)c1`: the “Percent Effect” value was -2.756%. With `Cc1nc(N2CCN(C(=O)c3cccnc3)CC2)cc(-n2cccc2)n1` the figure was 13.16%. With `O=C(O)C(F)(F)F.OCCN1CCC2(CCc3cc(-c4ccoc4)ccc32)CC1` the figure was -5.602%; with `CN(Cc1nc2c(cnn2C)c(=O)[nH]1)Cc1ccc(F)cc1F`, -0.6664%.

As to `CCc1nccn1C1CCCN(C(=O)CCc2nc(C(C)C)no2)C1` (configuration not stated), the “Percent Effect” value is reported as 1.838%. As for `CC(=O)N1CCN([C@@H]2CN(C(=O)c3ccccc3C)C[C@H]2O)CC1`, the figure is 166%. Regarding `N[C@H]1CN(Cc2cnc(N3CCCC3)nc2)C[C@@H]1C1CC1`, the “Percent Effect” value was found to be -16.17%. With `CC(C)CN1CC(c2nc(-c3ccc(F)cc3)c[nH]2)CC1=O` (configuration not stated) the figure was -3.521%. As for `NC(=O)CC1CCN(CC(O)c2ccc(Br)cc2)CC1` (configuration not stated), the figure is 25.42%. For the compound `COc1ccc2c3c1CN(C(C)=O)CC3=CC(C)(C)CO2`, the “Percent Effect” value was 80.53%. As for `Cc1nc2c(c(N3C[C@@H](C)[C@@](C)(O)C3)n1)CCC2`, the figure is 13.84%; as for `CCOc1ccc(N2CCCN=C2NC(=O)c2cccc(Cl)c2)cc1`, -0.7192%. With `CCOC(=O)N1CCN(c2nc(NCCO)c3ccccc3n2)CC1` the figure was -13.13%; with `O=C(O)C(F)(F)F.O=C(O)C(F)(F)F.O=C(O)C(F)(F)F.c1coc(CN2C[C@@H]3OCCN(CCN4CCCC4)[C@@H]3C2)c1`, -5.292%; with `COC(C)(C)CNC(=O)C1CCC(=O)N(C2CCCC2)C1` (configuration not stated), -37.87%.

For `CN(C(=O)COc1ccc(F)cc1)[C@@H]1CC[C@@H](n2ccnc2)[C@@H]1O`, the “Percent Effect” value was determined as 128.1%.

Turning to `CN(CCN1CCCCC1=O)Cc1cc2cc3c(cc2[nH]c1=O)OCO3`, the “Percent Effect” value is given as 9.765%. As for `Cn1cccc1-c1cc(C(=O)N2CCCC2c2nccs2)[nH]n1` (configuration not stated), the figure is -11.21%; as for `Cc1n[nH]c2ncc(CNC3CCN(Cc4ccccn4)CC3)cc12.Cl`, 0.2679%.

Turning to `CN(C)[C@H]1CCCCN(C(=O)CCc2csc(N)n2)C1`, the “Percent Effect” value is -1.322%. Turning to `CC(C)[C@@H]1CN(C(=O)C2(c3ccccc3)CC2)C[C@H]1C(=O)O`, the “Percent Effect” value worked out at 6.034%. `N#CCCN(CCC#N)C(=O)c1ccc(COc2ccccc2C#N)o1`: the “Percent Effect” value is given as -1.523%. With `COc1ncnc2c1CCN(Cc1cccc(C)n1)CC2` the figure was 95.16%. Turning to `COc1ccccc1CC(=O)NC(CC(=O)O)c1ccc(C)cc1` (configuration not stated), the “Percent Effect” value was -6.3%.

Regarding `O=C(C1CCC1)N1CCCC(c2cccc(-n3ccnc3)n2)C1` (configuration not stated), the “Percent Effect” value is given as 120%. With `Cc1cccc(N2CCc3ncc(CNS(C)(=O)=O)n3CC2)n1.O=C(O)C(F)(F)F`, the “Percent Effect” value is given as 88.7%.

In the case of `Cc1cc(N2CCc3c(ncn3C)C2)nc(N)n1`, the “Percent Effect” value worked out at -0.5866%. As for `NC(=O)CCC1CCCN(c2ncnc3c2Cc2ccccc2OC3)C1` (configuration not stated), the figure is -12.56%; as for `CCc1nsc(N2CCOC3(CCCC3)C2)n1`, 2.616%; as for `Cc1nc(N2CCCCC2)ncc1C(=O)N1CC(C)(C)[C@@](C)(O)C1`, 13.78%.

Turning to `COCCN1CCC(NCc2cccc(C)c2)C1` (configuration not stated), the “Percent Effect” value came to 89.68%. With `Cc1cnn(CC(C)NCc2ccc(-n3cccn3)cc2)c1` (configuration not stated) the figure was 9.413%; with `Cc1nnc(N2CCC(CN(C)C(C)C)CC2)c(C#N)c1C`, 6.063%. Turning to `COCCN1CC(C(=O)N(C)Cc2csc(C)n2)CC1=O` (configuration not stated), the “Percent Effect” value was 9.291%. In the case of `Cc1ccc(CN2C[C@@H](C(=O)O)[C@H](c3ccccn3)C2)o1`, the “Percent Effect” value worked out at 12.21%. As for `CN(C)[C@H]1CCCCN(Cc2ccccc2Cn2cccn2)C1`, the figure is 11.28%; as for `Cc1csc2ncc(-c3ccnc(N4CCC[C@@H]4CO)n3)c(=O)n12`, 56.16%.

For `O=C(CCCc1cn[nH]c1)N1CCOCC(O)C1` (configuration not stated), the “Percent Effect” value was found to be -4.397%. With `Cc1cccc(CN2CCC3(CCCN(C(=O)c4ccsc4)C3)C2=O)n1.O=C(O)C(F)(F)F` (configuration not stated) the figure was -5.258%. `Cc1cc(C)c(CNC(=O)C2CCCN(c3cnccn3)C2)c(=O)[nH]1` (configuration not stated): the “Percent Effect” value is reported as 0.7586%.

In the case of `CC(=O)N1CCOC(CCc2cc(-c3c(C)noc3C)ncn2)C1` (configuration not stated), the “Percent Effect” value is on record as 154%. As for `COCCCN(C)c1nc(-c2ccncc2)nc2c1CCN(C(C)=O)C2`, the figure is 7.228%; as for `O=C(C1CC1)N1CCc2c(ncnc2NCCc2nc3c(s2)CCC3)C1`, 7.369%. Turning to `CN(C)CCNC(=O)C1Cc2nc(-c3ccccc3)sc2N1CC1CC1.O=C(O)C(F)(F)F` (configuration not stated), the “Percent Effect” value was found to be 101.2%. As for `CCOC(=O)NC(CNC(=O)c1cccc(C)n1)CC(C)C` (configuration not stated), the “Percent Effect” value is recorded as -0.9976%. As to `CN(CCCc1nccn1C)C(=O)C1COc2ccccc2C1` (configuration not stated), the “Percent Effect” value is reported as -14.96%. For `C=C(C)COc1cccc(CNCCc2c[nH]cn2)c1`, the “Percent Effect” value turned out to be -1.571%.

With `CCS(=O)(=O)N1CCCC2(CCCN2Cc2cccc(Cl)c2)C1.O=C(O)C(F)(F)F` (configuration not stated), the “Percent Effect” value was -14.69%.

Consider `N#CCCN(Cc1cccnc1)C(=O)c1ccn(-c2ccccc2)n1`, for which the “Percent Effect” value turned out to be 1.241%.

`CC(C(=O)NCc1ccnc(Oc2ccc(F)cc2)c1)n1cncn1` (configuration not stated): the “Percent Effect” value came to -19.79%. As for `COc1ccc(CN2CCOC3(CCCN(C(C)=O)C3)C2)cc1.O=C(O)C(F)(F)F` (configuration not stated), the figure is -1.413%; as for `CC(C)Nc1cccc(C(=O)NCC(O)c2cccc(F)c2)c1` (configuration not stated), -13.04%; as for `Cc1cccc2cc(C(=O)N3CCC(F)(F)CC3)n(C)c12`, 5.497%. With `Cc1nnc([C@H]2C[C@H]3OCC[C@H]3N(S(=O)(=O)CC(C)C)C2)o1` the figure was -13.43%. With `Cc1cc(N(C)Cc2cc(C)on2)n2nc(C)c(C)c2n1`, the “Percent Effect” value was -5.11%. Turning to `CC(=O)N1CCC(c2c(CN(C)C)cnc3cc(C)nn23)CC1`, the “Percent Effect” value was 74.12%. As for `Cc1cc(NC(=O)N2CCC[C@@H]2CO)nn1-c1cccc(Cl)c1`, the figure is -10.34%. For the compound `COCCCN(Cc1cnc(-c2ccccn2)nc1)C1CCN(C)CC1`, the “Percent Effect” value is 120.4%. As for `COc1cc(CNC(=O)Nc2cc(C(F)(F)F)c[nH]c2=O)ccn1`, the figure is -10.71%; as for `CCC(=O)N1CCC2(CCC(N3CCCC3)c3ccccc32)CC1.O=C(O)C(F)(F)F` (configuration not stated), 3.41%; as for `COCCNC(=O)[C@H]1CN(Cc2nccs2)C[C@H]2OCC[C@@H]12.O=C(O)C(F)(F)F.O=C(O)C(F)(F)F`, -11.72%. Turning to `O=C(C1CC1)N1CC[C@H]2C(=O)N(c3ccsc3)CCO[C@H]2C1`, the “Percent Effect” value turned out to be 9.146%. For `O=C(O)c1ccc(CN2CCCC(Cc3ccn[nH]3)C2)cc1` (configuration not stated), the “Percent Effect” value came out at 99.33%. As to `Cn1cc(C(=O)N2CCCC(Cc3cccc4ncccc34)C2)cn1` (configuration not stated), the “Percent Effect” value turned out to be 153.9%.

`O=C(CCc1ccco1)Nc1ncn(CC(=O)N2CCCCCC2)n1`: the “Percent Effect” value came to 1.429%. On to `CN(C)C(=O)c1cccnc1SCc1ccccc1C#N`, for which the “Percent Effect” value is on record as 100.1%. As for `CCOCC1c2c(ncn2C)CCN1C(=O)c1cscn1` (configuration not stated), the figure is 99.42%.
